Laboratory results taken from ChEMBL document CHEMBL3988442, “University of Dundee, Small-Polar-MMV Screening Library” (2021).

These compounds were tested against T1, Aspartate--tRNA(Asp/Asn) ligase (Mycobacterium tuberculosis (strain ATCC 25618 / H37Rv)) (UniProt P9WFW3) (assay: Assay for Asp RNA synthetase-1 from Mycobacterium tuberculosis). Conditions: 30 µM.
T1 sequence (whole entry): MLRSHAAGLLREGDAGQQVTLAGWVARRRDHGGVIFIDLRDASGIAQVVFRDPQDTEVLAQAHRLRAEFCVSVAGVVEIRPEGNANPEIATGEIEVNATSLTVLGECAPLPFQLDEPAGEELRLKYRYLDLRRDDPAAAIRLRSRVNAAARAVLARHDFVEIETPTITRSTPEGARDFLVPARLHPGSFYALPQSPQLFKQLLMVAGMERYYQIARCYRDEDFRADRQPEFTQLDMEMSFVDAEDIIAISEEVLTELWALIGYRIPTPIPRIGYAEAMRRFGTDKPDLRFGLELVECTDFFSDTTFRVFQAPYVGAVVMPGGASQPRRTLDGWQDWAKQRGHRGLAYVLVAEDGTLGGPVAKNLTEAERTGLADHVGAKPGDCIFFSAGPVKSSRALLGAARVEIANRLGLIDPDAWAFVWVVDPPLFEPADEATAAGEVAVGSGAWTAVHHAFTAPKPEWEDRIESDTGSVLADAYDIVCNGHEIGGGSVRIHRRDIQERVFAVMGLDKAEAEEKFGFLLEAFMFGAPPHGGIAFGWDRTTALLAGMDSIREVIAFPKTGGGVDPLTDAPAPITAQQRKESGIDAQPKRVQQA
Assay type: functional
Set-up: scale not given: direction of the effect not stated beside the values

Compound	Percent Effect
CCc1nccn1-c1cncc(C2CCCN2Cc2cccnc2)n1 (stereo not given)	5.87%
O=C(C1=CCCC1)N1C[C@@H]2COC[C@]2(COc2cccnc2)C1	-3.68%
Cc1nc2cc(C3CCN(Cc4cccc(F)c4F)C3)nn2c(O)c1C (stereo not given)	2.37%
CCc1cc(NCCc2ccc(O)cc2)n2nccc2n1	5.69%
COc1ccc(OC)c(CCNC(=O)NC(C)Cn2ccnc2)c1 (stereo not given)	-6.68%
CCc1nnc2n1CC(CNCc1ccncc1)CC2 (stereo not given)	-3.51%
CCc1nnc2n1CCN(CC(=O)Nc1sccc1C#N)C2	-0.787%
CC(=O)N1CCc2c(nc(-c3ccncc3)nc2N(C)CC(O)CO)C1 (stereo not given)	-1.07%
O=C1CC(c2cccnc2)C2(CCN(S(=O)(=O)C3CC3)CC2)N1 (stereo not given)	-1.76%
O=C(N1CCCC1)N1CCC2(CCCN(CCOc3ccccc3)C2)C1 (stereo not given)	-0.364%
Cc1cccc(CCC(=O)N2CCOCC2c2c(C)n[nH]c2C)c1 (stereo not given)	3.91%
O=C(Cc1ccccn1)N1CCN(C(=O)c2cccc3[nH]ncc23)CC1	-2.75%
Cc1nc(CN(C)C2CCN(CC3CCCCC3)C2)no1 (stereo not given)	-2.62%
CCn1cc(C(=O)N2CCCC(c3[nH]ncc3S(C)(=O)=O)C2)cn1 (stereo not given)	-3.25%
COCCC(=O)N1CC2(CCN(Cc3cccc(Cl)c3)CC2)C1	-1.46%
COCCOc1cccc(C(=O)N2CCCC(n3ccnc3C)C2)c1 (stereo not given)	-2.52%
Cc1ccc(S(=O)(=O)Nc2ccc(=O)n(C)c2)cc1	26.8%
CCN1CCC2(CC1)CC(NC(=O)N(C)C)c1cc(C)ccc12 (stereo not given)	2.85%
O=C(CSc1nc2c(cnn2CCO)c(=O)[nH]1)N1CCCCCC1	-7.88%
CCOCCn1nc(C)cc1C(=O)N1CCOCC(CO)C1 (stereo not given)	-1.08%

Compound	Percent Effect
CC(C)c1nc(C(=O)N2CCOCC2CC(=O)c2ccco2)c[nH]1 (stereo not given)	-0.629%
Cc1cc(C)c(CNC(=O)NCC(c2ccccc2)N(C)C)c(=O)[nH]1 (stereo not given)	4.47%
CC(C)c1nn(C)c(N2CCOCC2)c1CNC(C)c1cccs1 (stereo not given)	-0.59%
CCCn1nc2c(cc1=O)CN(CC(=O)Nc1ccncc1)CC2	2.52%
CC(=O)Nc1nc(CN2CCCC2Cn2cncn2)cs1 (stereo not given)	-6.16%
CCN(C1CCS(=O)(=O)C1)S(=O)(=O)c1cccc2cc(C)cnc12 (stereo not given)	-1.66%
CNC(=O)[C@@]12CCO[C@@H]1CCN(S(=O)(=O)c1cccc(C)c1)C2	-4.6%
O=c1oc(-c2ccc(F)cc2)nn1CN1CCN(C2CCCC2)CC1	0.546%
Cc1nc(CN2CCC3(CCN(c4ncc(F)cn4)C3)C2=O)cs1 (stereo not given)	7.33%
CCc1nnsc1C(=O)N1CCCN(Cc2cnn(C)c2)CC1	3.06%
COC(=O)c1cccc(C(=O)N2CCN(c3ccccc3F)CC2)n1	-0.801%
Cc1nc(CN2CCOC(CNc3cccnn3)C2)oc1C (stereo not given)	-4%
Cc1cc(C)n(C2CCCN(C(=O)c3cnc4onc(C)c4c3)C2)n1 (stereo not given)	-0.75%
Cn1cc(CN2CCC3(CCCN3S(C)(=O)=O)CC2)cn1	5.38%
COC(=O)c1cccc(C(=O)N2CCN(c3cccc(C)c3C)CC2)n1	-1.18%
O=C(NCc1ccco1)[C@H]1C[C@H]2OCC[C@H]2N(C(=O)c2ccncc2)C1	4.89%
CN(C)C(=O)Cc1ccc(NC(=O)NC2CCCCC2)cc1	-1.13%
C[C@@H]1CN(C(=O)c2ccc(C#N)nc2)C[C@@]1(O)C1CC1	0.0335%
O=C(C1CCCc2[nH]ncc21)N1CCCC1 (stereo not given)	2.61%
CCOC(C)c1nc(CN2CCNCC2)cs1 (stereo not given)	-2.26%

The compounds below were run against Shiga toxin 2 (Escherichia coli O157:H7) (UniProt P09385+P09386) (assay: E. coli 0.157:H7 Shiga Toxin SOP - stx2 screening assay). Conditions: 30 µM.
Assay type: functional
Set-up: scale not given: direction of the effect not stated beside the values

Compound	Percent Effect
CCc1nccn1-c1cncc(C2CCCN2Cc2cccnc2)n1 (stereo not given)	-37.2%
O=C(C1=CCCC1)N1C[C@@H]2COC[C@]2(COc2cccnc2)C1	1.76%
Cc1nc2cc(C3CCN(Cc4cccc(F)c4F)C3)nn2c(O)c1C (stereo not given)	-139%
CCc1cc(NCCc2ccc(O)cc2)n2nccc2n1	5.92%
COc1ccc(OC)c(CCNC(=O)NC(C)Cn2ccnc2)c1 (stereo not given)	31%
CCc1nnc2n1CC(CNCc1ccncc1)CC2 (stereo not given)	-13.5%
CCc1nnc2n1CCN(CC(=O)Nc1sccc1C#N)C2	24.4%
CC(=O)N1CCc2c(nc(-c3ccncc3)nc2N(C)CC(O)CO)C1 (stereo not given)	5.83%
O=C1CC(c2cccnc2)C2(CCN(S(=O)(=O)C3CC3)CC2)N1 (stereo not given)	4.96%
O=C(N1CCCC1)N1CCC2(CCCN(CCOc3ccccc3)C2)C1 (stereo not given)	-4.82%
Cc1cccc(CCC(=O)N2CCOCC2c2c(C)n[nH]c2C)c1 (stereo not given)	-16.7%
O=C(Cc1ccccn1)N1CCN(C(=O)c2cccc3[nH]ncc23)CC1	1.83%
Cc1nc(CN(C)C2CCN(CC3CCCCC3)C2)no1 (stereo not given)	-9.5%
CCn1cc(C(=O)N2CCCC(c3[nH]ncc3S(C)(=O)=O)C2)cn1 (stereo not given)	-8.37%
COCCC(=O)N1CC2(CCN(Cc3cccc(Cl)c3)CC2)C1	-17.6%
COCCOc1cccc(C(=O)N2CCCC(n3ccnc3C)C2)c1 (stereo not given)	-16%
Cc1ccc(S(=O)(=O)Nc2ccc(=O)n(C)c2)cc1	-7.78%
CCN1CCC2(CC1)CC(NC(=O)N(C)C)c1cc(C)ccc12 (stereo not given)	-28.6%
O=C(CSc1nc2c(cnn2CCO)c(=O)[nH]1)N1CCCCCC1	-8.39%
CCOCCn1nc(C)cc1C(=O)N1CCOCC(CO)C1 (stereo not given)	-28%

Compound	Percent Effect
CC(C)c1nc(C(=O)N2CCOCC2CC(=O)c2ccco2)c[nH]1 (stereo not given)	-1.83%
Cc1cc(C)c(CNC(=O)NCC(c2ccccc2)N(C)C)c(=O)[nH]1 (stereo not given)	23.9%
CC(C)c1nn(C)c(N2CCOCC2)c1CNC(C)c1cccs1 (stereo not given)	33.2%
CCCn1nc2c(cc1=O)CN(CC(=O)Nc1ccncc1)CC2	-19.5%
CC(=O)Nc1nc(CN2CCCC2Cn2cncn2)cs1 (stereo not given)	-44%
CCN(C1CCS(=O)(=O)C1)S(=O)(=O)c1cccc2cc(C)cnc12 (stereo not given)	30.4%
CNC(=O)[C@@]12CCO[C@@H]1CCN(S(=O)(=O)c1cccc(C)c1)C2	9.63%
O=c1oc(-c2ccc(F)cc2)nn1CN1CCN(C2CCCC2)CC1	-2.79%
Cc1nc(CN2CCC3(CCN(c4ncc(F)cn4)C3)C2=O)cs1 (stereo not given)	-9.92%
CCc1nnsc1C(=O)N1CCCN(Cc2cnn(C)c2)CC1	7.82%
COC(=O)c1cccc(C(=O)N2CCN(c3ccccc3F)CC2)n1	-16.2%
Cc1nc(CN2CCOC(CNc3cccnn3)C2)oc1C (stereo not given)	0.662%
Cc1cc(C)n(C2CCCN(C(=O)c3cnc4onc(C)c4c3)C2)n1 (stereo not given)	15.8%
Cn1cc(CN2CCC3(CCCN3S(C)(=O)=O)CC2)cn1	4.5%
COC(=O)c1cccc(C(=O)N2CCN(c3cccc(C)c3C)CC2)n1	-18.6%
O=C(NCc1ccco1)[C@H]1C[C@H]2OCC[C@H]2N(C(=O)c2ccncc2)C1	8.77%
CN(C)C(=O)Cc1ccc(NC(=O)NC2CCCCC2)cc1	1.55%
C[C@@H]1CN(C(=O)c2ccc(C#N)nc2)C[C@@]1(O)C1CC1	-1.27%
O=C(C1CCCc2[nH]ncc21)N1CCCC1 (stereo not given)	-4.59%
CCOC(C)c1nc(CN2CCNCC2)cs1 (stereo not given)	-12.7%
